For some assays here: Measured potencies and affinities stand elsewhere. Calls of active or inactive are those of the source.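 The calls were made as follows, unless noted: active = fluorescence ratio normalized to control raised more than 50% in primary screen plus both repeat runs; inactive = the rest.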
Experiments:
[1] = test system: TRPC4 beta (transient receptor potential cation channel C4), mouse; test: activators of mouse TRPC4 channel, confirmation, cell-based, Fluo4 calcium, HEK293 TRPC4beta/mu-opioid, duplicates, 10 µM (AID 2426); conditions: Fluo4 calcium fluorescence, at 10 µM; hits give high values;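 also: percent rise of integrated ratio over buffer wells lacking compound which define 0%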
[2] = test system: transient receptor potential cation channel C4 beta (TRPC4), mouse; test: activators of mouse TRPC4 channel, confirmation, cell-based, second round, Fluo4, HEK293 TRPC4beta/mu-opioid, 1 µM (AID 2461;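 active = primary screen active and over 50% activation in each of two duplicate runs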;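 as to activation: 0% = wells without test compound as baseline of integrated fluorescence ratio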); conditions: Fluo4 calcium fluorescence, at 1 µM; hits give high values
[3] = test system: TRPC4 (transient receptor potential cation channel C4 beta), mouse; test: positive allosteric modulators of mouse TRPC4, confirmation, cell-based, second round, Fluo-4, HEK293 TRPC4beta/mu-opioid, 1 µM (AID 2554;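 active = primary screen hit whose fluorescence ratio, in both repeats, exceeds the weak agonist control mean by 3 SD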); conditions: DAMGO EC20, Fluo-4 calcium flux, at 1 µM; hits give high values
[4] = test system: TRPC4 beta (transient receptor potential cation channel C4), mouse; test: positive allosteric modulators of mouse TRPC4, confirmation, cell-based, Fluo-4, HEK293 TRPC4beta/mu-opioid (AID 2555;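 active = primary screen hit whose calcium fluorescence ratio, in both repeats, exceeds the weak agonist control mean by 3 SD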); conditions: DAMGO EC20, Fluo-4 calcium flux, at 10 µM; hits give high values
[5] = target: Short transient receptor potential channel 4 (Mus musculus) (UniProt Q9QUQ5); test: inhibitors of mouse TRPC4 channel, confirmation, cell-based, Fluo4, HEK293 TRPC4beta/mu-opioid (AID 2636;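 active = calcium signal cut by more than 3 SD below the full-agonist control yet still positive, in both repeats and the earlier primary screen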); conditions: DAMGO, Fluo4 calcium flux, at 10 µM; hits give high values
[6] = target: Short transient receptor potential channel 4 (Mus musculus) (UniProt Q9QUQ5); test: inhibitors of mouse TRPC4 channel, confirmation, cell-based, second round, Fluo4, HEK293 TRPC4beta/mu-opioid, 1 µM (AID 2637;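 active = calcium signal ratio cut to more than 3 SD under the fully stimulated control mean yet still positive, in both repeats and the primary screen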); conditions: Fluo4 calcium flux, DAMGO, at 1 µM; hits give high values
[7] = target: Short transient receptor potential channel 4 (Mus musculus) (UniProt Q9QUQ5); test: TRPC4 positive allosteric modulators, dose response, cell-based, HEK293 TRPC4/mu-opioid, Fluo-4 calcium, EC20 DAMGO (AID 434941;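 active = earlier screen potentiator hit that boosts the TRPC4 ion channel at some dose, with a dose response; inactive = no potentiation, no dose response, or not a prior hit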;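 also: calcium entry triggered by an EC20 dose of DAMGO at the co-expressed mu-opioid receptor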)
[8] = target: Short transient receptor potential channel 4 (Mus musculus) (UniProt Q9QUQ5); test: mouse TRPC4 channel inhibitors, dose response, cell-based, HEK293 TRPC4/mu-opioid, Fluo-4 calcium (AID 434942;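 active = primary screen inhibitor hit that blocks the TRPC4 channel at some tested dose, yielding a dose curve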)
[9] = target: Short transient receptor potential channel 6 (Mus musculus) (UniProt Q61143); test: inhibition of mouse TRPC6 channel, confirmation, selectivity assay for TRPC4 inhibitor project, cell-based, HEK293, membrane potential dye, duplicate (AID 434948;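 active = active in primary screen and both duplicates, each dropping signal beyond three positive-control SD with fluorescence still positive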); conditions: HEK293 TRPC6, membrane potential dye fluorescence, at 10 µM; inhibition: hits give high values, stimulated with maximal-effect acetylcholine unless noted; outcome: stimulated with maximal-effect acetylcholine unless noted
[10] = target: Short transient receptor potential channel 6 (Mus musculus) (UniProt Q61143); test: activation of mouse TRPC6 channel, confirmation, selectivity assay for TRPC4 activator project, cell-based, HEK293, membrane potential dye, duplicate (AID 434950;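 active = membrane potential signal rise above negative control mean plus 3 SD in both duplicates, also active in the earlier TRPC4 screen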;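 as to activation: 0% = buffer only wells and 100% = acetylcholine maximal-effect wells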); conditions: HEK293 TRPC6, membrane potential fluorescence, at 10 µM; hits give high values
[11] = target: Short transient receptor potential channel 6 (Mus musculus) (UniProt Q61143); test: TRPC6 potentiation by TRPC4 potentiator hits, confirmation, selectivity assay for TRPC4 potentiator project, HEK293 cells, membrane potential dye, duplicate (AID 434952;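 active = compound raising the membrane signal above positive-control mean plus 3 SD in both repeats, and a primary screen hit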); conditions: HEK293 TRPC6, membrane potential dye fluorescence, at 10 µM; maximal acetylcholine added after compound unless noted
[12] = target: Short transient receptor potential channel 4 (Mus musculus) (UniProt Q9QUQ5); test: calcium flux activators in TRPC4/5HT1a cells, counter-screen for TRPC4 activator project, cell-based, second counter screen, HEK293 TRPC4/5HT1a, Fluo-4 (AID 434977;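 active = calcium signal rise above buffer-control mean plus 5 SD in both duplicates, and also a hit in the primary screen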;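 as to activation: plate controls were assay buffer for no effect and maximal serotonin response for full effect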); conditions: Fluo-4 calcium flux, at 10 µM; hits give high values
[13] = calcium flux inhibitors in TRPC4/5HT1a cells, confirmation, counter-screen for TRPC4 inhibitor project, cell-based, second counter screen, HEK293 TRPC4/5HT1a, Fluo-4 (AID 434978;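 active = primary screen active whose calcium signal fell more than 3 SD beyond the full-serotonin control mean in both duplicate plates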;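 also: serotonin given first at submaximal then at maximal dose after compound preincubation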); conditions: Fluo-4 calcium flux, at 10 µM; inhibition: hits give high values, serotonin added to trigger calcium flux unless noted; outcome: serotonin added to trigger calcium flux unless noted
[14] = test system: TRPC4 (mouse), co-expressed with 5HT1a in HEK293; test: calcium flux potentiators in TRPC4/5HT1a cells, confirmation, counter-screen for TRPC4 potentiator project, cell-based, second counter screen, HEK293 TRPC4/5HT1a, Fluo-4 (AID 434979;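 active = signal rise over 3 SD above mean of control wells given weak agonist, in both repeats and first screen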); conditions: Fluo-4 calcium flux, at 10 µM; outcome: serotonin added at its EC20 dose unless noted; potentiation: hits give high values, serotonin added at its EC20 dose unless noted
[15] = calcium flux activation in mu-opioid HEK293 cells, confirmation, counter-screen for TRPC4 activator project, cell-based, HEK293 mu-opioid receptor line (AID 449723;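 active = hit in primary screen, with calcium signal over 5 SD above buffer well mean in both duplicates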;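 also: counter screen cells carry the mu-opioid receptor alone and lack TRPC4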); conditions: Fluo-4 calcium fluorescence, at 10 µM; hits give high values
[16] = calcium flux enhancement in mu-opioid HEK293 cells, confirmation, counter-screen for TRPC4 allosteric potentiator project, cell-based, HEK293 mu-opioid receptor line (AID 449724;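 active = calcium signal rise more than 3 SD above the low-dose agonist control mean, in both duplicate plates and the primary screen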); conditions: Fluo-4 calcium flux, at 10 µM; compound added before EC20 DAMGO stimulus unless noted

Short transient receptor potential channel 6 (Mus musculus), sequence (Q61143 whole entry, looked up): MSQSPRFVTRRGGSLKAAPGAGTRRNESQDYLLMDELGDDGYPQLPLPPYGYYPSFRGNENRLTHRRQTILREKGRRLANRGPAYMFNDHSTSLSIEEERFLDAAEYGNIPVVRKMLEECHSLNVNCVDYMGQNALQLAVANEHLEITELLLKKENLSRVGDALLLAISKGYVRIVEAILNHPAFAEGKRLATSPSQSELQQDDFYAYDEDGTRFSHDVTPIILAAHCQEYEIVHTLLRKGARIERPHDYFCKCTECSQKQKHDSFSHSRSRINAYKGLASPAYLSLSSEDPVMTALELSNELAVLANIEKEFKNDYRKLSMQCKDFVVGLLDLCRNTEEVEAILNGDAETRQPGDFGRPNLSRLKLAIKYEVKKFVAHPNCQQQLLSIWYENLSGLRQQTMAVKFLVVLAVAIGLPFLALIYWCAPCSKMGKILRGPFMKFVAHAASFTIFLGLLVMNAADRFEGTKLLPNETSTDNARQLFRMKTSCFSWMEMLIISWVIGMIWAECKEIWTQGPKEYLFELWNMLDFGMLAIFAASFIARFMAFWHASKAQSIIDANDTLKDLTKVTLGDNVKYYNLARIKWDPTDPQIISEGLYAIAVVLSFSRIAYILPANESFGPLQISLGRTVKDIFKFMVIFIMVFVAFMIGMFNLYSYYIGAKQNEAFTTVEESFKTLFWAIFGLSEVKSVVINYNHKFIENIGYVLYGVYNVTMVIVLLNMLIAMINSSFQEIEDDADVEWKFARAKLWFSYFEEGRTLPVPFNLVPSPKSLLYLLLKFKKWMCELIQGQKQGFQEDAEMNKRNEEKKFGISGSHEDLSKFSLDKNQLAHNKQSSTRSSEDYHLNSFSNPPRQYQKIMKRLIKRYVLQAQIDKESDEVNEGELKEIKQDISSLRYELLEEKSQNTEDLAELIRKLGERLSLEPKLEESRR
Short transient receptor potential channel 4 (Mus musculus), sequence (Q9QUQ5 whole entry, looked up): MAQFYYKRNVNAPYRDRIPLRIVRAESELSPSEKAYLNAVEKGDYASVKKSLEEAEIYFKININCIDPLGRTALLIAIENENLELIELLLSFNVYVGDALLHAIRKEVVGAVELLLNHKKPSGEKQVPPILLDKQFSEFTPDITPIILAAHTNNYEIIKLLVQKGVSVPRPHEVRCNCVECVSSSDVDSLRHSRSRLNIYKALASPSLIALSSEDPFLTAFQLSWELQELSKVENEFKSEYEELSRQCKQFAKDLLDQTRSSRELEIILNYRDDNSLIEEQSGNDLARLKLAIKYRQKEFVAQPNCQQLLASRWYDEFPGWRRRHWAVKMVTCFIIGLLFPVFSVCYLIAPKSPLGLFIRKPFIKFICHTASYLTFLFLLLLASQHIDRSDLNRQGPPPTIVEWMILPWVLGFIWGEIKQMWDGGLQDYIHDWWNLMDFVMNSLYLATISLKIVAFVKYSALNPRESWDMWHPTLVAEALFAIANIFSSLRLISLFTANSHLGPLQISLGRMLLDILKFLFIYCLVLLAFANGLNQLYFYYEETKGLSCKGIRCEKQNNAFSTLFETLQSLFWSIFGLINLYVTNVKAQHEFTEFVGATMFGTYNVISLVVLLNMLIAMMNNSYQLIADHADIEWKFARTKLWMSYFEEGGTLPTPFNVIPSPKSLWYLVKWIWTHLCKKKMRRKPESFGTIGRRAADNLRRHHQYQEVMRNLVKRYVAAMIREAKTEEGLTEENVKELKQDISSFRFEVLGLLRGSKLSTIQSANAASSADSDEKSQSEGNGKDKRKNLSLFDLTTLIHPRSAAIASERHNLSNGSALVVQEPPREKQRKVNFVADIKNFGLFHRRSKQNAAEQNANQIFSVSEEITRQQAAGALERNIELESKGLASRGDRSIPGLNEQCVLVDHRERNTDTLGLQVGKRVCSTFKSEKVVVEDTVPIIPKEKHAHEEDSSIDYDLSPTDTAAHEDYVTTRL

Compound | activation [1] | outcome [2] | outcome [3] | outcome [4] | outcome [5] | outcome [6] | outcome [7] | outcome [8] | outcome [9] | activation [10] | outcome [11] | outcome [12] | outcome [13] | outcome [14] | outcome [15] | outcome [16] | activation [2] | outcome [10] | activation [12] | activation [15]
COc1cc2c3cc1Oc1cc(ccc1O)C[C@@H]1c4c(cc(OC)c(O)c4Oc4ccc(cc4)C[C@H]3N(C)CC2)CCN1C | 69% (active) | inactive | inactive | inactive | inactive | inactive | inactive | inactive | inactive | 26% (active) | inactive | inactive | inactive | inactive | inactive | inactive | – | – | – | –
Cc1ccc(Cl)cc1N1CCN(CCN)CC1 | 131% (active) | – | inactive | inactive | inactive | inactive | inactive | inactive | inactive | – | inactive | – | inactive | inactive | inactive | inactive | 119% (active) | inactive | 53.8% (active) | –
COc1ccc2c(c1O)[C@]13CCN(C)[C@H](C2)[C@@H]1CCC(=O)C3 | 82% (active) | – | inactive | inactive | inactive | inactive | inactive | inactive | inactive [setting not given] | 29.5% (active) | inactive [setting not given] | inactive | inactive [setting not given] | inactive [setting not given] | inactive | inactive [setting not given] | 99% (active) | – | – | –
O=C1OC(c2ccc([N+](=O)[O-])cc2)=N/C1=C/N1CC2CC(C1)c1cccc(=O)n1C2 (stereo not drawn) | 158% (active) | inactive | inactive | inactive | inactive | inactive | inactive | inactive | inactive | 254% (active) | inactive | – | inactive | inactive | – | inactive | – | – | 64.7% (active) | 55.4% (active)
CNCCc1nc(N)n[nH]1 | 160% (active) | – | inactive | inactive | inactive | inactive | inactive | inactive | inactive | – | inactive | – | inactive | inactive | inactive | inactive | 172% (active) | inactive | 146% (active) | –
COc1ccc(C(CNC(=O)CCc2ccsc2)N(C)C)cc1 (stereo not drawn) | 67% (active) | – | inactive | inactive | inactive | inactive | inactive | inactive | inactive | 45.5% (active) | inactive | inactive | inactive | inactive | inactive | inactive | 129% (active) | – | – | –
COc1ccc(C2NCCc3[nH]cnc32)cc1 (stereo not drawn) | 220% (active) | – | inactive | inactive | inactive | inactive | inactive | inactive | inactive | – | inactive | – | inactive | inactive | inactive | inactive | 68% (active) | inactive | 49.5% (active) | –
O=C(c1ccc2c3c(cccc13)CC2)C1CCCN(CC2CC2)C1 (stereo not drawn) | 164% (active) | – | inactive | inactive | inactive | inactive | inactive | inactive | inactive | 75.5% (active) | inactive | – | inactive | inactive | inactive | inactive | 79% (active) | – | 61.9% (active) | –
